Source: PubChem BioAssay (NCI)
About 79,000 compounds went through this panel and 15% of them were active in at least one assay; those are over-represented in the sample as a whole. Unmarked numbers belong to inactive results. Activity calls are given as the source filed them. Rule as the data show it: active = growth inhibition above about 70%; inactive = the rest.

Key:
[1] = NCI Yeast Anticancer Drug Screen. Data for the rad50 strain (AID 155);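 also: 0% = growth of vehicle-only cultures of the same strain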; settings: S. cerevisiae rad50 strain growth inhibition, active compounds read high
Method in brief: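 Inhibition values express reduced yeast growth in compound-treated cultures relative to vehicle-treated controls.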

[2] = NCI Yeast Anticancer Drug Screen. Data for the mec2-1 strain (AID 157); settings: S. cerevisiae mec2-1 strain, active compounds read high
Method in brief: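 Compounds were applied to mec2-1 yeast cells. Their growth was then compared with that of vehicle-treated cultures to give growth inhibition.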

[3] = NCI Yeast Anticancer Drug Screen. Data for the sgs1 mgt1 strain (AID 161);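 also: 0% = growth of cultures given vehicle only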; settings: S. cerevisiae sgs1 mgt1 strain, active compounds read high
Method in brief: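 Compounds are added to genetically altered yeast, and growth is compared with cultures given vehicle alone to give percent inhibition.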

[4] = NCI Yeast Anticancer Drug Screen. Data for the cln2 rad14 strain (AID 165);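 also: 0% = growth equal to vehicle treated cultures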; settings: S. cerevisiae cln2 rad14 strain, active compounds read high
Method in brief: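 Strain: cln2 rad14 yeast, altered in cell cycle control and DNA damage repair. Read-out: growth inhibition vs vehicle.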

[5] = NCI Yeast Anticancer Drug Screen. Data for the bub3 strain (AID 167); settings: S. cerevisiae bub3 mutant strain, active compounds read high
Method in brief: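 Steps: expose the mutant yeast strain to compound; grow alongside vehicle-treated cultures; measure growth; express inhibition against the vehicle cultures.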

[6] = NCI Yeast Anticancer Drug Screen. Data for the mlh1 rad18 strain (AID 175); settings: S. cerevisiae mlh1 rad18 strain growth inhibition, active compounds read high
Method in brief: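 A repair-deficient yeast strain is exposed to test compound, and growth is scored relative to vehicle-treated controls.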

[7] = at 5.0 µM (retest, dose inferred, filed as 0.5)
[8] = at 50.0 µM (retest, dose inferred, filed as 5.0)

SMILES: CN1C=CC(C(O)(c2ccccc2)c2ccccc2)CC1 (stereo not given)
- growth inhibition [1, 7]: -2%
- growth inhibition [1, 8]: 1%
- growth inhibition ([1]; at 50.0 µM): 1.25%
- growth inhibition [2, 7]: -6%
- growth inhibition [2, 8]: 8%
- growth inhibition ([2]; at 50.0 µM): 19.3%
- growth inhibition [3, 7]: 2%
- growth inhibition [3, 8]: 0%
- growth inhibition ([3]; at 50.0 µM): 10%
- growth inhibition [4, 7]: -5%
- growth inhibition [4, 8]: 4%
- growth inhibition ([4]; at 50.0 µM): 51.6%
- growth inhibition [5, 7]: -5%
- growth inhibition [5, 8]: -3%
- growth inhibition ([5]; at 50.0 µM): 16.7%
- growth inhibition [6, 7]: -4%
- growth inhibition [6, 8]: 5%
- growth inhibition ([6]; at 50.0 µM): 22.8%

SMILES: O=Nc1c(O)ccc2ccccc12.[Fe].[Na+]
- growth inhibition [1, 7]: 7%
- growth inhibition [1, 8]: 97% (active)
- growth inhibition ([1]; at 50.0 µM): 97.2% (active)
- growth inhibition [2, 7]: 14%
- growth inhibition [2, 8]: 98% (active)
- growth inhibition ([2]; at 50.0 µM): 97.7% (active)
- growth inhibition [3, 7]: 8%
- growth inhibition [3, 8]: 98% (active)
- growth inhibition ([3]; at 50.0 µM): 98.5% (active)
- growth inhibition [4, 7]: -2%
- growth inhibition [4, 8]: 96% (active)
- growth inhibition ([4]; at 50.0 µM): 96.6% (active)
- growth inhibition [5, 7]: 13%
- growth inhibition [5, 8]: 98% (active)
- growth inhibition ([5]; at 50.0 µM): 97.6% (active)
- growth inhibition [6, 7]: 4%
- growth inhibition [6, 8]: 97% (active)
- growth inhibition ([6]; at 50.0 µM): 96.2% (active)

SMILES: CC(=O)OC1CCC2(C)C3CCC4(C)C(C(C)CCCC(C)C)CCC4C3CCC23OC13C (stereo not given)
- growth inhibition [1, 7]: 2%
- growth inhibition [1, 8]: 12%
- growth inhibition ([1]; at 50.0 µM): 31.9%
- growth inhibition [2, 7]: -17%
- growth inhibition [2, 8]: 23%
- growth inhibition ([2]; at 50.0 µM): 6.2%
- growth inhibition [3, 7]: -5%
- growth inhibition [3, 8]: 52%
- growth inhibition ([3]; at 50.0 µM): 72.7% (active)
- growth inhibition [4, 7]: -3%
- growth inhibition [4, 8]: 6%
- growth inhibition ([4]; at 50.0 µM): -19.2%
- growth inhibition [5, 7]: -3%
- growth inhibition [5, 8]: -4%
- growth inhibition ([5]; at 50.0 µM): -8.05%
- growth inhibition [6, 7]: 24%
- growth inhibition [6, 8]: 59%
- growth inhibition ([6]; at 50.0 µM): 35.7%

SMILES: S=C(N/N=C(/c1ccccc1)c1ccccn1)Nc1cccc(Cl)c1
- growth inhibition [1, 7]: 48%
- growth inhibition [1, 8]: 88% (active)
- growth inhibition ([1]; at 50.0 µM): 2.05%
- growth inhibition [2, 7]: 32%
- growth inhibition [2, 8]: 91% (active)
- growth inhibition ([2]; at 50.0 µM): 3.3%
- growth inhibition [3, 7]: 24%
- growth inhibition [3, 8]: 88% (active)
- growth inhibition ([3]; at 50.0 µM): 41.6%
- growth inhibition [4, 7]: 25%
- growth inhibition [4, 8]: 88% (active)
- growth inhibition ([4]; at 50.0 µM): 17.6%
- growth inhibition [5, 7]: 40%
- growth inhibition [5, 8]: 85% (active)
- growth inhibition ([5]; at 50.0 µM): 20.1%
- growth inhibition [6, 7]: 36%
- growth inhibition [6, 8]: 89% (active)
- growth inhibition ([6]; at 50.0 µM): 26.1%

SMILES: CCNC(=S)NNC(=S)NNc1ccccc1
- growth inhibition [1, 7]: 52%
- growth inhibition [1, 8]: 98% (active)
- growth inhibition ([1]; at 50.0 µM): 41.3%
- growth inhibition [2, 7]: 63%
- growth inhibition [2, 8]: 100% (active)
- growth inhibition ([2]; at 50.0 µM): 38.5%
- growth inhibition [3, 7]: 31%
- growth inhibition [3, 8]: 70% (active)
- growth inhibition ([3]; at 50.0 µM): 66.8%
- growth inhibition [4, 7]: 45%
- growth inhibition [4, 8]: 63%
- growth inhibition ([4]; at 50.0 µM): 3.85%
- growth inhibition [5, 7]: 36%
- growth inhibition [5, 8]: 77% (active)
- growth inhibition ([5]; at 50.0 µM): 60.5%
- growth inhibition [6, 7]: 47%
- growth inhibition [6, 8]: 100% (active)
- growth inhibition ([6]; at 50.0 µM): 38.5%

SMILES: O=C(O)CCC(=O)c1ccc(C2CCCC2)c2ccccc12
- growth inhibition [1, 7]: 1%
- growth inhibition [1, 8]: 28%
- growth inhibition ([1]; at 50.0 µM): 69.8%
- growth inhibition [2, 7]: -3%
- growth inhibition [2, 8]: 24%
- growth inhibition ([2]; at 50.0 µM): 78.8% (active)
- growth inhibition [3, 7]: 3%
- growth inhibition [3, 8]: 34%
- growth inhibition ([3]; at 50.0 µM): 68.3%
- growth inhibition [4, 7]: -17%
- growth inhibition [4, 8]: 42%
- growth inhibition ([4]; at 50.0 µM): 72.7% (active)
- growth inhibition [5, 7]: -13%
- growth inhibition [5, 8]: 46%
- growth inhibition ([5]; at 50.0 µM): 70.3% (active)
- growth inhibition [6, 7]: -6%
- growth inhibition [6, 8]: 11%
- growth inhibition ([6]; at 50.0 µM): 86.6% (active)

SMILES: CCC(=O)OCN1C(=O)C=CC1=O
- growth inhibition [1, 7]: 11%
- growth inhibition [1, 8]: 99% (active)
- growth inhibition ([1]; at 50.0 µM): 99% (active)
- growth inhibition [2, 7]: 3%
- growth inhibition [2, 8]: 100% (active)
- growth inhibition ([2]; at 50.0 µM): 99.3% (active)
- growth inhibition [3, 7]: -4%
- growth inhibition [3, 8]: 100% (active)
- growth inhibition ([3]; at 50.0 µM): 99.2% (active)
- growth inhibition [4, 7]: 14%
- growth inhibition [4, 8]: 99% (active)
- growth inhibition ([4]; at 50.0 µM): 98.9% (active)
- growth inhibition [5, 7]: 10%
- growth inhibition [5, 8]: 100% (active)
- growth inhibition ([5]; at 50.0 µM): 99.3% (active)
- growth inhibition [6, 7]: 20%
- growth inhibition [6, 8]: 99% (active)
- growth inhibition ([6]; at 50.0 µM): 99% (active)

SMILES: Nc1nccc(NCCCCCCNc2ccnc(N)n2)n1
- growth inhibition [1, 7]: 16%
- growth inhibition [1, 8]: 41%
- growth inhibition ([1]; at 50.0 µM): 43.2%
- growth inhibition [2, 7]: 13%
- growth inhibition [2, 8]: 19%
- growth inhibition ([2]; at 50.0 µM): 41.6%
- growth inhibition [3, 7]: 8%
- growth inhibition [3, 8]: 36%
- growth inhibition ([3]; at 50.0 µM): 80% (active)
- growth inhibition [4, 7]: 17%
- growth inhibition [4, 8]: 21%
- growth inhibition ([4]; at 50.0 µM): 52%
- growth inhibition [5, 7]: 9%
- growth inhibition [5, 8]: 33%
- growth inhibition ([5]; at 50.0 µM): 48%
- growth inhibition [6, 7]: 17%
- growth inhibition [6, 8]: 60%
- growth inhibition ([6]; at 50.0 µM): 57.2%

SMILES: Cc1cccc(C[P+](c2ccccc2)(c2ccccc2)c2ccccc2)c1
- growth inhibition [1, 7]: 76% (active)
- growth inhibition [1, 8]: 97% (active)
- growth inhibition ([1]; at 50.0 µM): 90.3% (active)
- growth inhibition [2, 7]: 67%
- growth inhibition [2, 8]: 99% (active)
- growth inhibition ([2]; at 50.0 µM): 93.1% (active)
- growth inhibition [3, 7]: 58%
- growth inhibition [3, 8]: 99% (active)
- growth inhibition ([3]; at 50.0 µM): 93.3% (active)
- growth inhibition [4, 7]: 32%
- growth inhibition [4, 8]: 98% (active)
- growth inhibition ([4]; at 50.0 µM): 91.9% (active)
- growth inhibition [5, 7]: 71% (active)
- growth inhibition [5, 8]: 99% (active)
- growth inhibition ([5]; at 50.0 µM): 92.2% (active)
- growth inhibition [6, 7]: 76% (active)
- growth inhibition [6, 8]: 98% (active)
- growth inhibition ([6]; at 50.0 µM): 90.3% (active)

SMILES: CSC(=S)NN=C1CCCCC1
- growth inhibition [1, 7]: 59%
- growth inhibition [1, 8]: 97% (active)
- growth inhibition ([1]; at 50.0 µM): 90.9% (active)
- growth inhibition [2, 7]: 47%
- growth inhibition [2, 8]: 98% (active)
- growth inhibition ([2]; at 50.0 µM): 88.5% (active)
- growth inhibition [3, 7]: 49%
- growth inhibition [3, 8]: 97% (active)
- growth inhibition ([3]; at 50.0 µM): 93.8% (active)
- growth inhibition [4, 7]: 9%
- growth inhibition [4, 8]: 78% (active)
- growth inhibition ([4]; at 50.0 µM): 58.6%
- growth inhibition [5, 7]: 81% (active)
- growth inhibition [5, 8]: 97% (active)
- growth inhibition ([5]; at 50.0 µM): 93.7% (active)
- growth inhibition [6, 7]: 55%
- growth inhibition [6, 8]: 96% (active)
- growth inhibition ([6]; at 50.0 µM): 90.8% (active)
